Key:
Assay type in all cases: functional
[1] = target: Solute carrier family 2, facilitated glucose transporter member 1 (Homo sapiens) (UniProt P11166); test: ST_JUDE_LEISH: Cytotoxicity at 2uM final concentration against transgenic Leishmania Mexicana promastigotes LmGLUT1 that are glucose transport deficient and complemented with the human glucose transporter GLUT1. Activity is measured by DNA content using SYBR green in vitro
[2] = target: Hexose transporter 1 (Plasmodium falciparum) (UniProt O97467); test: ST_JUDE_LEISH: Cytotoxicity at 2uM final concentration against transgenic Leishmania Mexicana promastigotes LmPfHT that are glucose transport deficient and complemented with the Plasmodium falciparum hexose transporter. Activity is measured by DNA content using SYBR green in vitro
[3] = target: Glucose transporter (Leishmania mexicana) (UniProt O61059); test: ST_JUDE_LEISH: Cytotoxicity at 2uM final concentration against transgenic Leishmania Mexicana promastigotes LmGT2 that are glucose transport deficient and complemented with the L. Mexicana glucose transporter 2. Activity is measured by DNA content using SYBR green in vitro

Sequence of Solute carrier family 2, facilitated glucose transporter member 1 (Homo sapiens) (P11166 whole entry): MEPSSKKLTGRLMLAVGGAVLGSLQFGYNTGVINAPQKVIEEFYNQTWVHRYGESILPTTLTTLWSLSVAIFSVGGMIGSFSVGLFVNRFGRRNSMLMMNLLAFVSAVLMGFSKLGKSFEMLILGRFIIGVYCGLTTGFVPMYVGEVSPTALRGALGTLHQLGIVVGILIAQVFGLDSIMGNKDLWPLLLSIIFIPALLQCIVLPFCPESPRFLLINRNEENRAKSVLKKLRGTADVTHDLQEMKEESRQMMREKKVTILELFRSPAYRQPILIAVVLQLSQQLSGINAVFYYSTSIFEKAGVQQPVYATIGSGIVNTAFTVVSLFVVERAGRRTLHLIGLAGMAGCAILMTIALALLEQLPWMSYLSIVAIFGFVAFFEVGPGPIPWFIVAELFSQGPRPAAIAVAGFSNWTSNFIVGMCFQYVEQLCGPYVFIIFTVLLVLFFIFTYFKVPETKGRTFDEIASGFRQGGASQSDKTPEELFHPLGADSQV

Row | Structure (SMILES) | inhibition [1] | inhibition [2] | inhibition [3]
1 | CCOC(=O)c1sc(C(C)Nc2ccccc2)nc1-c1ccccc1 (stereo not drawn) | 0.89% | -0.3% | -1.6%
2 | c1ccc(-c2csc(Nc3nc4cc5c(cc4s3)OCO5)n2)nc1 | 0.62% | 0.83% | -1.72%
3 | CN1CCN(CCCN(Cc2cccc(-c3cccc(CNC4CCCC4)c3)c2)C(=O)/C=C/c2ccccc2)CC1 | -1.1% | -0.02% | -2.44%
4 | CS(=O)(=O)c1cccc(-c2cnc(N)c3cc(-c4ccc(F)cc4)ccc23)c1 | 2.85% | 1.64% | 1.35%
5 | CN(C)CCCOc1ccc(CNCc2cccc(Oc3ccc(Cl)cc3)c2)cc1 | 6.24% | 2.32% | 3.82%
6 | O=C(Nc1ccc(Cl)c(-c2nc3ccccc3[nH]2)c1)c1ccc(-c2ccc(Cl)cc2)o1 | 2.63% | 4.17% | 1.89%
7 | NC(=O)c1ccc(NCC(=O)Nc2cccc(-c3cccc(-c4nc5cc(F)ccc5[nH]4)c3)c2)cc1 | -0.29% | 1.39% | -1.25%
8 | CN(C)CCNCc1ccc(-c2ccc3c(Nc4ccc(F)cc4Cl)ccnc3c2)o1 | 4.19% | 6.24% | -0.47%
9 | Cc1ccc(Nc2nc3cc(Nc4ccnc(Nc5ccc(CS(C)(=O)=O)cc5)n4)ccc3o2)cc1 | 9.35% | 9.37% | 5.97%
10 | O=C(/C=C/c1ccc(Cl)c(Cl)c1)NC1CCC(CN2CCC(Cc3cc4ccccc4[nH]3)CC2)CC1 (stereo not drawn) | 4.78% | 1.97% | 3.2%
11 | Cc1cccc2nc(-c3cccc(-c4ccc(NC(=O)Nc5ccc(Cl)cc5)cc4)c3)[nH]c12 | 4.43% | 5.13% | -3.06%
12 | CCOc1cc(NC(=O)Nc2ccnc3ccccc23)cc(OC)c1 | 12.6% | 10.5% | 7.94%
13 | COc1cc(CCN(C)Cc2ccc(OC)c(OC)c2)ccc1NC(=O)c1cccc2c(O)c3cccc(F)c3nc12 | 3.49% | 1.84% | 3.27%
14 | O=[N+]([O-])c1ccc(/C=N/O)nc1 | 88.1% | 91.2% | 84.6%
15 | CN(C)CCCNc1ccnc2cc(Cl)ccc12 | 1.15% | 0.62% | -1.76%
16 | O=C(Nc1cccc(CCNCc2ccccc2)c1)Nc1cccc2ccccc12 | 10.3% | 11% | 10.9%
17 | Cc1cc(CN2CC[C@H](NC(=O)c3ccc(Cl)c(Cl)c3)C2)ccc1OC1CCN(Cc2ccccc2)CC1 | 11% | 8.06% | 8.04%
18 | CCOc1cc(C)ccc1NC1CCN(CCCCNC(=O)c2ccc(NC(=O)c3ccc(Cl)cc3)cc2)CC1 | -0.53% | 1.56% | 1.89%
19 | Fc1cccc(COc2ccc(Nc3ncnc4sc(C#CC5CCCCN5)cc34)cc2Cl)c1 (stereo not drawn) | 3.03% | 1.13% | -0.16%
20 | Cc1cc(NC2CCN(Cc3ccccc3)CC2)nc(NCCCCc2ccccc2)n1 | 23.4% | 17.5% | 4.87%
21 | O=C(Nc1cccc(-c2ccc(NCCCN3CCCC3)nc2)c1)c1ccccc1 | 5.13% | 6.59% | 0.77%
22 | COc1ccccc1-n1c(-c2ccc3ccccc3c2)csc1=NC(=O)c1ccccc1 | 0.68% | -0.46% | -4.04%
23 | Cc1cccc(C(=O)Nc2ccc(N3CCCN(Cc4cccc(O)c4)CC3)cc2)c1 | 5.01% | 3.72% | 2.78%
24 | Cc1cc(N(C)C2CCN(CC3CCCCC3)C2)nc(Nc2ccc(Br)cc2)n1 (stereo not drawn) | 2.84% | 4.85% | 2.06%

Row | Structure (SMILES) | inhibition [1] | inhibition [2] | inhibition [3]
25 | COc1cc2nc(N[C@@H](CO)c3ccccc3)nc(NCc3ccccc3)c2cc1OC | 1.12% | 2.17% | 1.61%
26 | COc1ccc(CCNCCCCCCNCCc2ccc(-c3ccccc3)cc2)cc1OC | 92.8% | 94.9% | 49.7%
27 | COc1ccc(NC(=O)[C@H](Cc2ccccc2)Nc2cc(C)nc(NCCOc3ccccc3)n2)cc1 | 4.06% | 2.78% | 2.55%
28 | Cc1cccc(Cl)c1Nc1nnc(-c2cccc(C(=O)NC[C@@H]3CC[C@H]4C[C@@H]3C4(C)C)c2)o1 | 10.6% | 8.97% | 6.65%
29 | CC(C)CCNC(=O)C1Cc2c([nH]c3ccc(Br)cc23)C2(CCN(CCc3ccccc3)CC2)N1 (stereo not drawn) | 1.72% | 0.42% | 0.26%
30 | CC(C)c1ccc(OCC(O)CN(C)C(C)C(O)c2ccccc2)c(Br)c1 (stereo not drawn) | 5.55% | 12.5% | 10.4%
31 | Cc1cccc(C)c1CNc1ccnc2ccccc12 | 1.11% | 2.91% | 6.9%
32 | CC(C)CNCc1cccc(-c2ccccc2CN(C(=O)NCCc2ccccc2)C2CCN(Cc3ccccc3)CC2)c1 | 13.1% | 11.4% | 8.25%
33 | COc1ccc(C2CC(c3cccs3)=NN2C(=O)COc2cccc3c2CCCC3O)cc1OC (stereo not drawn) | -1.84% | -0.04% | 4.14%
34 | COc1ccc2nccc([C@@H](O)CN3CCC(NCc4nc5cc(F)cc(F)c5[nH]4)CC3)c2c1 | 3.31% | 4.04% | -0.63%
35 | COc1ccc(-c2cnc(N)c(-c3ccc(C(N)=O)cc3)c2)cc1OC | 3.97% | 3.4% | 5.07%
36 | COc1cccc(Nc2nccc(NCC(O)c3cccc(C(F)(F)F)c3)n2)c1 (stereo not drawn) | 4.86% | 5.48% | 1.78%
37 | Cc1cccc2nc(-c3ccc(-c4cccc(CN5CCN(c6ccncc6)CC5)c4)s3)[nH]c12 | 4.03% | 2.05% | 0.33%
38 | Cc1cc(N(C)CCN(C)C)nc(Nc2ccc(Br)cc2)n1 | -0.17% | 3.61% | 2.53%
39 | COc1cc(SC)ccc1C(=O)N1CC(C)CC(C)C1 (stereo not drawn) | 11.1% | 11.1% | 9.2%
40 | O=C1CCCN1CCCNCc1cccc(-c2ccc(-c3nc4cc(C(F)(F)F)ccc4[nH]3)cc2)c1 | 13.5% | 13% | 13%
41 | Cc1nc(N/C(N)=N/C(=O)NC2CCCCC2)nc2ccccc12 | 7.72% | 5.72% | 6.66%
42 | CCn1cc2c3c(cc(C(=O)N[C@@H](Cc4ccccc4)[C@H](O)CNC4CCOCC4)cc31)N(C)S(=O)(=O)CC2 | 0.41% | 0.29% | 4.85%
43 | O=C(NC1CCN(Cc2cccc(C(F)(F)F)c2)CC1)c1ccc(-c2cccc(C(F)(F)F)c2)s1 | 6.34% | 3.03% | 6.14%
44 | CC[C@H](C)CNC(=O)c1ccnc(-c2ccc(CN3CCC(N4CCCC4)CC3)cc2)c1 | 1.51% | 0.38% | 0.35%
45 | COc1ccc(-c2nc3c(N)nc(N)nc3nc2C(C)C)cc1 | 15.6% | 30.7% | 21.4%
46 | COc1cccc(C(C)(C)NC[C@@H](O)[C@H](Cc2ccccc2)NC(=O)c2cc(C3CCCC3)cc(N3CCCCS3(=O)=O)c2F)c1 | 0.16% | 2.15% | 1.09%
47 | Cc1cc(-c2ccc(NC(=O)c3coc4ccc(N5CC(C)N(C)C(C)C5)cc34)cc2C)cc(C)n1 (stereo not drawn) | 2.55% | 3.78% | 1.55%
48 | CC[C@H](C)CNC(=O)c1ccnc(-c2ccc(CNCCCc3ccccc3)cc2)c1 | 1.95% | 1.1% | -0.91%

Row | Structure (SMILES) | inhibition [1] | inhibition [2] | inhibition [3]
49 | Cc1cc(=O)c2cc(Oc3cccc(OC(F)(F)F)c3)ccc2[nH]1 | 1.1% | 2.75% | 4.49%
50 | COc1cccc(Nc2nc(Nc3cccc(C#N)c3)cc(C(F)(F)F)n2)c1 | 6.5% | 6.64% | 6.05%
51 | CN1CCN(Cc2ccc(-c3ccc4c(Nc5ccc(Oc6ccccc6)cc5)ccnc4c3)o2)CC1 | -0.9% | -0.3% | 0.49%
52 | O=C(C=Cc1ccc(Cl)c(Cl)c1)NCCCCCN1CCC(CCCNC(=O)c2sc3ccccc3c2Cl)CC1 | 2.7% | 0.72% | 1.61%
53 | COc1ccc(Cl)cc1N1CCN(CCCNC(=O)c2ccc(-c3nc4c(C)cccc4[nH]3)s2)CC1 | 1.19% | -0.51% | -1.08%
54 | Cc1cccc2nc(-c3cccc(-c4cccc(CNCCNC(=O)c5ccnn5C)c4)c3)[nH]c12 | -1.89% | -1.71% | -2.41%
55 | CCNc1cc(C(=O)N[C@@H](Cc2ccccc2)[C@H](O)CN[C@H](C)C(C)(C)C)cc(N2CCCCS2(=O)=O)c1 | 2.2% | 1.95% | 2.33%
56 | CC(=O)Nc1ncc(C(=O)Nc2cccc(-c3cccc(-c4nc5cc(C(F)(F)F)ccc5[nH]4)c3)c2)s1 | -1.12% | 0.35% | 0.3%
57 | COC(=O)c1cccc(CNCc2cccc(-c3ccc(-c4nc5cc(C(F)(F)F)ccc5[nH]4)cc3)c2)c1 | 2.29% | 3.53% | 2.66%
58 | FC(F)(F)c1ccc2[nH]c(-c3ccc(-c4ccc(CNCc5cnn(-c6ccccc6)n5)cc4)s3)nc2c1 | 2.88% | 1.1% | 2.24%
59 | COc1cc(NC(=O)c2cc([N+](=O)[O-])ccc2NC(=O)CNC2CCCCC2C)cc(OC)c1 (stereo not drawn) | 7.57% | 2.04% | 1.96%
60 | Clc1ccc(-c2cnc3ccc(NCc4ccncc4)nn23)cc1 | 2.08% | 0.84% | -0.5%
61 | c1cncc(Oc2ccc(Nc3ccnc4cc(-c5cccc(CN6CCCCC6)c5)ccc34)cc2)c1 | 3.68% | 2.51% | 2.68%
62 | O=C(NCCN1CCOCC1)c1ccc(-c2ccc(CNCCCc3ccccc3)cc2)nc1 | -1.5% | -3% | -0.47%
63 | Cc1cc(NC(=O)Nc2ccc(C#N)cc2)c2ccccc2n1 | 1.79% | 4.35% | 0.95%
64 | CC1CCCN(S(=O)(=O)c2ccc(NC(=O)c3cc(-c4ccccc4O)n[nH]3)cc2)C1 (stereo not drawn) | 1.49% | 3.54% | 0.62%
65 | CN1CCC(NCc2ccc(-c3cccc(S(=O)(=O)NCc4ccccc4)c3)cc2)CC1 | 2.23% | 3.01% | -1.01%
66 | CC(C)(C)c1ccc(NC(=O)c2ccc(CN3CCCN(Cc4cccc(C#N)c4)CC3)cc2)cc1 | 6.54% | 7.31% | 4.99%
67 | CCCCCC(C)N/C(=N/c1ccccc1Br)Nc1ccc(C#N)cc1O (stereo not drawn) | 2.35% | 1.33% | 0.92%
68 | CCCCc1ccc(-c2ccc3[nH]c(C)c(Br)c(=O)c3c2)cc1 | 3.02% | 3.88% | 2.44%
69 | Cc1ccc(NC(=O)c2ccc3ncccc3c2)cc1OC1CCN(Cc2ccc(F)cc2)CC1 | 6.67% | 3.46% | 5.46%
70 | O=C(/C=C/c1ccc(Cl)c(Cl)c1)NCCCCCCN1CCCN(C(=O)Nc2cc(F)cc(F)c2)CC1 | 0.71% | 1.42% | -1.02%
71 | O=C(C=Cc1cccs1)Nc1ccc(-c2nc3ccccc3[nH]2)cc1 | 1.65% | 0.72% | 3.04%

From ChEMBL document CHEMBL3433997, “St. Jude Leishmania screening dataset” (2016)
